# Measurements taken from ChEMBL document CHEMBL1961873, “Compounds: GSK PKIS; Assays: Nanosyn kinase panel” (2012).
# Legend:
# [1] = target: T1, Inhibitor of nuclear factor kappa-B kinase subunit epsilon (Homo sapiens) (UniProt Q14164); settings: at 1 µM;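 note: reported values are averaged percent inhibition figures against human IKKε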
# T1 sequence (whole entry): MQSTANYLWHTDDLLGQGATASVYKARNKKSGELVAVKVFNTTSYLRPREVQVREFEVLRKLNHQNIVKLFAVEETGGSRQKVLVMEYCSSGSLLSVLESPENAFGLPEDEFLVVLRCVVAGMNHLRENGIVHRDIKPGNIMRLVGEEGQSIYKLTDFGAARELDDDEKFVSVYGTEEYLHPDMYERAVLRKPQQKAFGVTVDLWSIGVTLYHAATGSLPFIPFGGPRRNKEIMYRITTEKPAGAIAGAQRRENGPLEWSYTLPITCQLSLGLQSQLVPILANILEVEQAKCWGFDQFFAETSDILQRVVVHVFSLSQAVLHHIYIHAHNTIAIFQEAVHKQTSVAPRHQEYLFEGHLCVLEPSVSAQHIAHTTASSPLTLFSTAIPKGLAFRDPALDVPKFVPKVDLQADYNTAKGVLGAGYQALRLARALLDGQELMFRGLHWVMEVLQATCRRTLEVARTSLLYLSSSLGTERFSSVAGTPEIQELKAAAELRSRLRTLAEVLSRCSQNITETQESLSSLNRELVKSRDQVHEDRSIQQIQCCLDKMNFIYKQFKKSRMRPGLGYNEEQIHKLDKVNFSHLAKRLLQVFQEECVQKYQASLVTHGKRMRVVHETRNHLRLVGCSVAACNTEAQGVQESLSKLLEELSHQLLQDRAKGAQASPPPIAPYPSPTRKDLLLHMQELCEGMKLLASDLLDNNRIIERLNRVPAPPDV
# [2] = target: T2, Serine/threonine-protein kinase Nek1 (Homo sapiens) (UniProt Q96PY6); settings: at 0.1 µM
# T2 sequence (whole entry): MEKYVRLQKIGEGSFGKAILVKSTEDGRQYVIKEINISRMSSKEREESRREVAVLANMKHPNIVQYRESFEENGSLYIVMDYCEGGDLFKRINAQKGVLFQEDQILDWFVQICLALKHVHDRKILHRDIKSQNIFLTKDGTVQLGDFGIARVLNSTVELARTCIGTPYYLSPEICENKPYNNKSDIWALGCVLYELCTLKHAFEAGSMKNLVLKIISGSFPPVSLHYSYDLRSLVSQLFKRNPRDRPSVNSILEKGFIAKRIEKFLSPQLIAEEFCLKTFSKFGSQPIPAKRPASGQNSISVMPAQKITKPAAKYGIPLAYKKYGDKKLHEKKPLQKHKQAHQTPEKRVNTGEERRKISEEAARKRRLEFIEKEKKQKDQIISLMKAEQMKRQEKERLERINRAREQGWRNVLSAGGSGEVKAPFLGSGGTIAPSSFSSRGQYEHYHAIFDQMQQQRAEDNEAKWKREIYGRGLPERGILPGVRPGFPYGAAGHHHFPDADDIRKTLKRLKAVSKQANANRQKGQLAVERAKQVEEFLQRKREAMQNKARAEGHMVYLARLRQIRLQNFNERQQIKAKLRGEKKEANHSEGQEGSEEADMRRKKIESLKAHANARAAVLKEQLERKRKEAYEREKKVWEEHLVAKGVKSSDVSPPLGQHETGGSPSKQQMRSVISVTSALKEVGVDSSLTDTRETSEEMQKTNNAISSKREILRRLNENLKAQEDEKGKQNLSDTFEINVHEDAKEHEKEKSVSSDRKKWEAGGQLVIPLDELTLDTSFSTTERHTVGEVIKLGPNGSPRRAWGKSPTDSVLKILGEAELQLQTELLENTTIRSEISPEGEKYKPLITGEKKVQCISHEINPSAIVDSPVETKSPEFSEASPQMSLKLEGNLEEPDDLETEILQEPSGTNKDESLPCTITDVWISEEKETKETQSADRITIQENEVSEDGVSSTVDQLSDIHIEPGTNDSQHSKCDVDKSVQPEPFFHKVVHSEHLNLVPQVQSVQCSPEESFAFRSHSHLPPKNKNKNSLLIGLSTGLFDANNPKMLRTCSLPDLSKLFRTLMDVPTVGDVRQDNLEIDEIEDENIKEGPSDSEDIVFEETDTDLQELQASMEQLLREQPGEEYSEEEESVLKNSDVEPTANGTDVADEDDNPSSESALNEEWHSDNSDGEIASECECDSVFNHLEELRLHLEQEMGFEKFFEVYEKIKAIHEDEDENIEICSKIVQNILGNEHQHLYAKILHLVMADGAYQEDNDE
# [3] = target: T2, Serine/threonine-protein kinase Nek1 (Homo sapiens); settings: at 1 µM
# [4] = target: T3, Serine/threonine-protein kinase Nek2 (Homo sapiens) (UniProt P51955); settings: at 0.1 µM
# T3 sequence (whole entry): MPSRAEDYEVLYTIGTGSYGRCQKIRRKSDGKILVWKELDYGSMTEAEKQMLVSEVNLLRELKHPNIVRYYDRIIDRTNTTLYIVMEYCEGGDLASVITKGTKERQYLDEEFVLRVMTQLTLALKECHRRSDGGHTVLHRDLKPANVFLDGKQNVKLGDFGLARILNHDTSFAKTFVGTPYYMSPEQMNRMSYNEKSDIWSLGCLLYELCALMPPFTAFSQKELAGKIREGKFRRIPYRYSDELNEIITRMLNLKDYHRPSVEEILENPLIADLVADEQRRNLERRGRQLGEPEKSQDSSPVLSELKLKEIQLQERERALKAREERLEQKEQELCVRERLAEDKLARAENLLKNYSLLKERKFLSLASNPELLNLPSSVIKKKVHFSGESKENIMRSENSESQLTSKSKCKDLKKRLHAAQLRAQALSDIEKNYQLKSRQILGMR
# [5] = target: T3, Serine/threonine-protein kinase Nek2 (Homo sapiens); settings: at 1 µM
# [6] = target: Serine/threonine-protein kinase Nek6 (Homo sapiens) (UniProt Q9HC98); settings: at 0.1 µM
# Sequence of Serine/threonine-protein kinase Nek6 (Homo sapiens) (Q9HC98 whole entry): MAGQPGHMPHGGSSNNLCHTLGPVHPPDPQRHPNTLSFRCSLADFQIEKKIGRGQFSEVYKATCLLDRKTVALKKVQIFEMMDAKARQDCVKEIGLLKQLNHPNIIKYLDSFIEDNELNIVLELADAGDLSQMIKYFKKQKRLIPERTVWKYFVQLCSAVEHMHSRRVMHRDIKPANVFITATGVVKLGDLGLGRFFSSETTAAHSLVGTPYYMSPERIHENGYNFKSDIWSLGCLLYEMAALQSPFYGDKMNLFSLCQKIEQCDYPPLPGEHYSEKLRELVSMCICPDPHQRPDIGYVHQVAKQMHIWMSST
# [7] = target: Serine/threonine-protein kinase Nek6 (Homo sapiens) (UniProt Q9HC98); settings: at 1 µM
# [8] = target: Serine/threonine-protein kinase Nek7 (Homo sapiens) (UniProt Q8TDX7); settings: at 0.1 µM
# Sequence of Serine/threonine-protein kinase Nek7 (Homo sapiens) (Q8TDX7 whole entry, looked up): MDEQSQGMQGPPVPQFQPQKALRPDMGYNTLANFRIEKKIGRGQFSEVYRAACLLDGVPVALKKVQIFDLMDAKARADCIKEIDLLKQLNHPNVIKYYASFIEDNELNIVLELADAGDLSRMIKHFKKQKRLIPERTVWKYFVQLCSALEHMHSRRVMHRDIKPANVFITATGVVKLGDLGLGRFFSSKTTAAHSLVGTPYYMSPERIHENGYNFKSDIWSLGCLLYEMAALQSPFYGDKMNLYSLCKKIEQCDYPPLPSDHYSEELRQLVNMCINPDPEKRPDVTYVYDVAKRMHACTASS
# [9] = target: Serine/threonine-protein kinase Nek7 (Homo sapiens) (UniProt Q8TDX7); settings: at 1 µM
# [10] = target: T4, Serine/threonine-protein kinase Nek9 (Homo sapiens) (UniProt Q8TD19); settings: at 0.1 µM;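 note: reported value is the mean percent inhibition of NEK9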
# T4 sequence (whole entry): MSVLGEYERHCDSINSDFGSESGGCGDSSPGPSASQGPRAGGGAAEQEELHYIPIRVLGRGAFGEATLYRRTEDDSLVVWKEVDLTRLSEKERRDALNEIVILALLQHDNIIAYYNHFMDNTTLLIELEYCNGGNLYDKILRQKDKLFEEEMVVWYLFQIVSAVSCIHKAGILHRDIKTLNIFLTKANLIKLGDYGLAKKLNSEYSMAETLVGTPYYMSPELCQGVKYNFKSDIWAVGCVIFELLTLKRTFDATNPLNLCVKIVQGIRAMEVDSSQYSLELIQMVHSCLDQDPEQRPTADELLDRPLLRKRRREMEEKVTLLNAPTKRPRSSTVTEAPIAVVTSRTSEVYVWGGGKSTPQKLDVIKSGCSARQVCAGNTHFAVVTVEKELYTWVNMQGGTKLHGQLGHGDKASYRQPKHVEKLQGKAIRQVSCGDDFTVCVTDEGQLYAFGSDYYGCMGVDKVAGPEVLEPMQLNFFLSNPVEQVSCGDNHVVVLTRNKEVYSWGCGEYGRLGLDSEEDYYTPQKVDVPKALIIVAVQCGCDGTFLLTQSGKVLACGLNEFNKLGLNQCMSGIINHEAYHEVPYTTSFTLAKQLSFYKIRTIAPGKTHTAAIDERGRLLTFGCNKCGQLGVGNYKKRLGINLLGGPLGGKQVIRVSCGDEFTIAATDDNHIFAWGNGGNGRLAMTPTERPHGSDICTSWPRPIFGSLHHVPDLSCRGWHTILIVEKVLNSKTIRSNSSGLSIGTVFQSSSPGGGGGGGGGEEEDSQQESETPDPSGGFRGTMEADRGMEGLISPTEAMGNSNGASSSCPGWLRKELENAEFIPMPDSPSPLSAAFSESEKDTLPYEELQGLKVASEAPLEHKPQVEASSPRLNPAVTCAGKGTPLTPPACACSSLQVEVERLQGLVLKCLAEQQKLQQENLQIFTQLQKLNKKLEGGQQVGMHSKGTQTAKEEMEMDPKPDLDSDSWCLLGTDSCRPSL
smiles,measurement,setting,value
FC(F)(F)CNc1nccc(-c2cnn3ncccc23)n1,inhibition,[1],0.44%
same,inhibition,[2],2.31%
same,inhibition,[3],0.95%
same,inhibition,[4],3.06%
same,inhibition,[5],2.24%
same,inhibition,[6],0.83%
same,inhibition,[7],0.6%
same,inhibition,[8],-1.64%
same,inhibition,[9],1.79%
same,inhibition,[10],4.65%
